Test results reported in PubChem BioAssay (EPA / NIEHS).
Records with an inconclusive call do not appear. The source made the active and inactive calls. Rule for the calls, unless noted: active = hit-call score of the fitted dose curve at least 0.9, where 1 is the maximum; inactive = score below 0.9.

Experiments:
[1] = target: Estrogen receptor (Homo sapiens) (UniProt P03372); assay: CCTE_Deisenroth_AIME_384WELL_LUC_Active: CCTE's 384-well Estrogen Receptor Transactivation Assay with AIME metabolic competence (ERTA luciferase; metabolism positive), Deisenroth Lab (AID 2284030; active = hit-call score of the fitted dose curve at least 0.9, where 1 is the maximum)
Outline: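 Estrogenic luciferase signal in VM7Luc4E2 cells is measured at 24 hour, after chemicals have been preconditioned 2 hours with PB/BNF-induced rat hepatic S9 in alginate. Gain of signal is fitted relative to 17beta-estradiol, across 0.002 - 200 uM.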

[2] = CCTE_Shafer_MEA_dev_firing_rate_mean: CCTE's Neural Network Formation Assay for Mean Firing Rate, Shafer Lab (AID 2284031);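 for AC50: curve fitted for loss of firing so AC50 reflects decreased mean firing rate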
Outline: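 Primary rat cortical neurons on 48-well, 16-electrode MEAs (PEI-coated, laminin at plating), exposed from day 0 with compound renewed at DIV 5 and 9. Spikes recorded DIV 5, 7, 9, 12; well-mean firing rate collapsed to trapezoidal AUC, loss-of-signal vs DMSO.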

[3] = CCTE_Shafer_MEA_dev_per_burst_spike_percent: CCTE's Neural Network Formation Assay for Percent of Spikes in a Burst, Shafer Lab (AID 2284032);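 for AC50: fitted as a decrease in burst spike percentage below DMSO baseline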
Outline: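 Rat primary cortical neurons on 16-electrode MEA wells, dosed from plating day 0 for 12 days with renewal on DIV 5 and 9; spikes-in-bursts percentage averaged over bursting electrodes, collapsed as AUC across days 5, 7, 9, 12; loss direction versus DMSO.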

[4] = target: Estrogen receptor (Homo sapiens) (UniProt P03372); assay: CCTE_Deisenroth_AIME_384WELL_LUC_Inactive: CCTE's 384-well Estrogen Receptor Transactivation Assay without AIME metabolic competence (ERTA luciferase; metabolism negative), Deisenroth Lab (AID 2284038; active = hit-call score of the fitted dose curve at least 0.9, where 1 is the maximum;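 note: VM7Luc4E2 breast cells given medium preincubated 2 h with S9-free microspheres; hits raise estrogen receptor luciferase signal so potencies reflect agonists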)
Outline: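 Chemicals (10-point series, 0.002 - 200 uM) were incubated 2 hours with alginate-water microsphere lids lacking S9, then the conditioned medium was transferred to VM7Luc4E2 breast cells for 24 hour. Luciferase induction was read by bioluminescence, fitted upward relative to 17beta-estradiol.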

[5] = CCTE_Shafer_MEA_dev_active_electrodes_number: CCTE's Neural Network Formation Assay for Number of Active Electrodes, Shafer Lab (AID 2284040; active = hit-call score of the fitted dose curve at least 0.9, where 1 is the maximum;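 for AC50: potency for loss of active electrodes versus DMSO so lower counts are hits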)
Outline: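 Rat cortical primary cultures, 1.5 x 10^5 cells/well, PEI-coated MEA, laminin drop. Continuous exposure DIV 0–12; full media/compound change DIV 5, 9. Readout: electrodes with mean firing ≥5 spikes/min; AUC across days; loss vs DMSO.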

[6] = target: Estrogen receptor (Homo sapiens) (UniProt P03372); assay: CCTE_Deisenroth_AIME_384WELL_LUC_Shift: CCTE's 384-well Estrogen Receptor Transactivation Assay with AIME metabolic competence data shift (ERTA luciferase; difference in metabolism positive and negative), Deisenroth Lab (AID 2284041);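 note: shift is response with S9 minus without S9 so positive means metabolism raised ER signal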
Outline: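 Chemicals (0.002–200 uM, 10 points) pre-incubated 2 h with alginate-encapsulated induced male Sprague Dawley rat liver S9 or S9-free, then medium applied 24 h to VM7Luc4E2 cells; luciferase. Endpoint is per-concentration difference, S9-positive minus negative.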

[7] = CCTE_Shafer_MEA_dev_bursting_electrodes_number: CCTE's Neural Network Formation Assay for Number of Bursting Electrodes, Shafer Lab (AID 2284043; active = hit-call score of the fitted dose curve at least 0.9, where 1 is the maximum;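 for AC50: potency is for loss of bursting electrodes relative to DMSO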)
Outline: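 Primary rat cortical neurons plated on 16-electrode MEA wells, exposed from day 0 with compound renewed at DIV 5 and 9. Electrodes bursting ≥1 burst per 2 min counted on days 5, 7, 9 and 12; trapezoidal AUC across days, fitted for loss versus DMSO.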

[8] = CCTE_Shafer_MEA_dev_per_burst_interspike_interval: CCTE's Neural Network Formation Assay for Burst Interspike Interval, Shafer Lab (AID 2284044);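 note: mean spike spacing inside bursts as AUC over recordings on days 5 7 9 12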
Outline: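 Spontaneous activity of maturing rat cortical networks is recorded on DIV 5, 7, 9 and 12 under chronic compound exposure beginning at plating. Endpoint: burst interspike interval well-mean, collapsed into trapezoidal AUC and fitted in the negative direction relative to DMSO.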

[9] = CCTE_Shafer_MEA_dev_burst_duration_mean: CCTE's Neural Network Formation Assay for Mean Burst Duration, Shafer Lab (AID 2284045)
Outline: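 Primary rat cortical neurons on 48-well 16-electrode MEA plates, exposed from day 0 with renewal at DIV 5 and 9; spontaneous activity recorded on days 5, 7, 9, 12. Well-mean burst duration across bursting electrodes, collapsed as trapezoidal AUC; DMSO baseline.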

[10] = CCTE_Shafer_MEA_dev_interburst_interval_mean: CCTE's Neural Network Formation Assay for Mean Interburst Interval, Shafer Lab (AID 2284046);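 note: well-mean interburst interval of bursting electrodes as AUC over four recording days; curve fitted for decrease in interburst interval relative to DMSO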
Outline: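 Recordings on days 5, 7, 9 and 12 give well-mean interburst interval across actively bursting electrodes, summarized as area under the curve. Cultures: rat cortical neurons, continuous exposure from day 0, compound renewed at feeds; decrease analyzed versus DMSO.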

[11] = CCTE_Shafer_MEA_dev_inter_network_spike_interval_mean: CCTE's Neural Network Formation Assay for Mean Inter-network Spike Interval, Shafer Lab (AID 2284047);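 for AC50: potency for a decrease in mean inter-network spike interval below DMSO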
Outline: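 Primary rat cortical neurons on 16-electrode MEA wells, exposed from plating day 0 through DIV 12, compound renewed at DIV 5 and 9 media changes. Mean interval between network-spike peaks recorded DIV 5, 7, 9, 12; collapsed as trapezoidal AUC, fitted downward versus DMSO.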

[12] = CCTE_Shafer_MEA_dev_network_spike_number: CCTE's Neural Network Formation Assay for Number of Network Spikes, Shafer Lab (AID 2284048);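 for AC50: fit as a loss of signal meaning fewer network spikes than DMSO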
Outline: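 Primary rat cortical neurons on PEI/laminin 48-well MEA plates, dosed from plating day 0 for 12 days, renewed at DIV 5 and 9. Network spike counts recorded DIV 5, 7, 9, 12, collapsed as trapezoidal AUC; DMSO baseline.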

[13] = CCTE_Shafer_MEA_dev_network_spike_peak: CCTE's Neural Network Formation Assay for Mean Number of Electrodes in Network Spike, Shafer Lab (AID 2284049);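 for AC50: fitted for loss of signal meaning fewer electrodes in network spikes than DMSO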
Outline: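 Network-spike peak electrode count from recordings on days 5, 7, 9 and 12 was combined as trapezoidal area under the curve. Rat cortical cultures were treated continuously from plating, with compound renewed at each feed (DIV 5, 9); fits versus DMSO.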

[14] = CCTE_Shafer_MEA_dev_spike_duration_mean: CCTE's Neural Network Formation Assay for Mean Spike Duration, Shafer Lab (AID 2284051);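 note: mean network spike duration pooled as area under curve over DIV 5 to 12 recordings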;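 for AC50: potency for a decrease in mean network spike duration versus DMSO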
Outline: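 Primary rat cortical neurons on 16-electrode MEA wells (PEI-coated, laminin in plating drop), exposed from plating through DIV 12 with compound renewed at DIV 5 and 9. Mean network-spike duration recorded DIV 5, 7, 9, 12; trapezoidal AUC across days, DMSO baseline.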

[15] = CCTE_Shafer_MEA_dev_network_spike_duration_std: CCTE's Neural Network Formation Assay for Standard Deviation of Network Spike Duration, Shafer Lab (AID 2284052);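 note: area under curve of spike duration SD across recording days 5 to 12; hits are decreases in network spike duration SD versus DMSO vehicle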
Outline: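 Primary rat cortical neurons on PEI-coated 16-electrode MEA wells, exposed from plating day 0 through day 12 with compound renewed at DIV 5 and 9. Network spike duration SD recorded on days 5, 7, 9, 12, collapsed as trapezoidal AUC; loss-of-signal fit versus DMSO.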

[16] = CCTE_Shafer_MEA_dev_per_network_spike_spike_number_mean: CCTE's Neural Network Formation Assay for Mean Number of Spikes in a Network Spike, Shafer Lab (AID 2284053);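 for AC50: fitted as decrease in spikes per network spike relative to DMSO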
Outline: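 Primary rat cortical neurons on 48-well, 16-electrode MEA plates were exposed from plating to DIV 12, with dosing renewed on DIV 5 and 9. Spikes per network spike (0.05 s peak window) were recorded on DIV 5, 7, 9 and 12 and collapsed as trapezoidal AUC versus DMSO.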

[17] = CCTE_Shafer_MEA_dev_per_network_spike_spike_percent: CCTE's Neural Network Formation Assay for Percent of Spikes in a Network Spike, Shafer Lab (AID 2284054)
Outline: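 Rat primary cortical neurons were grown on 48-well MEA plates (16 electrodes/well), exposed from plating day 0 through day 12, with treatment renewed on DIV 5 and 9. Percent of spikes within 0.05 s network-spike peaks was measured, summarised as AUC across days 5, 7, 9, 12.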

[18] = UKN5_HCS_SBAD2_cell_viability: Viability Assessment in the University of Konstanz (UKN) Leist Lab Neurite Outgrowth Assay in human iPSC-derived immature Dorsal Root Ganglia Neurons (UKN5) (AID 2284056)
Outline: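 iPSC-derived immature peripheral neurons (SBAD2) seeded on Matrigel with CHIR99021, SU5402 and DAPT, dosed 1 h later for 24 h. Viability from Hoechst H-33342 and calcein-AM live staining, high-content imaging; bidirectional fit versus DMSO.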

[19] = CCTE_Deisenroth_AIME_384WELL_CTox_Active: Cytotoxicity Assessment (CTOX) in CCTE's 384-well Estrogen Receptor Transactivation Assay with AIME metabolic competence (metabolism positive), Deisenroth Lab (AID 2284037; active = hit-call score of the fitted dose curve at least 0.9, where 1 is the maximum;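 note: chemicals first conditioned 2 h by alginate-bound induced rat liver S9 before cells; activity means signal loss indicating cell death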)
Outline: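 Chemicals pre-incubated 2 hours with alginate-immobilised phenobarbital/beta-naphthoflavone-induced male Sprague Dawley rat liver S9, then conditioned medium applied 24 hour to VM7Luc4E2 cells. Viability by fluorogenic protease substrate; 10-point series 0.002 - 200 uM.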

[20] = CCTE_Deisenroth_AIME_96WELL_CTox_Inactive: Cytotoxicity Assessment (CTOX) in CCTE's 96-well Estrogen Receptor Transactivation Assay without AIME metabolic competence (metabolism negative), Deisenroth Lab (AID 2284029; active = hit-call score of the fitted dose curve at least 0.9, where 1 is the maximum)
Outline: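 Chemicals (10-point series, 0.002-200 uM) were incubated 2 h with alginate-water microspheres lacking S9. The conditioned medium was then transferred onto VM7Luc4E2 cells for 24 h. Viability was measured by protease-substrate cleavage to a fluorescent probe, with loss of signal fitted bidirectionally; n≥4 experimental replicates.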

Measured: AC50

Chain of Estrogen receptor (Homo sapiens) (P03372 whole entry, looked up): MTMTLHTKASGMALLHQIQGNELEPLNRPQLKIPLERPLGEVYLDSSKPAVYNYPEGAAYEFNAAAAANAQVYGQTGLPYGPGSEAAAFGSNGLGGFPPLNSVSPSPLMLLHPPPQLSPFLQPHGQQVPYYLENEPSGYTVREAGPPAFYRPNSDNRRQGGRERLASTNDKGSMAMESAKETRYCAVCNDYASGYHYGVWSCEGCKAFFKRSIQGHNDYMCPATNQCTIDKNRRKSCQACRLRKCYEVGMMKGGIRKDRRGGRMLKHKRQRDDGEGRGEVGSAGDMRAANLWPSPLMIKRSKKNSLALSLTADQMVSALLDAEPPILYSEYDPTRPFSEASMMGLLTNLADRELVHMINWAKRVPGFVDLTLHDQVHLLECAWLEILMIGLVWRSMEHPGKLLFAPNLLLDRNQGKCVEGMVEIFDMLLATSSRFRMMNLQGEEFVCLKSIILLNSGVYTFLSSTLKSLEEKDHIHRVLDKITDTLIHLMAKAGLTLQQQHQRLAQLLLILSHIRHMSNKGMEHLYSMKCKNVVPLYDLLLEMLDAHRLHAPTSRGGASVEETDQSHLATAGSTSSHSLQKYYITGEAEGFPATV

OCCC(F)(F)C(F)(F)C(F)(F)C(F)(F)C(F)(F)C(F)(F)C(F)(F)C(F)(F)F
active: [7] 26 µM | [13] 24.2 µM
inactive: [1] | [2] | [3] | [4] | [5] | [6] | [8] | [9] | [10] | [11] | [12] | [14] | [15] | [16] | [17]

CC1=C(/C=C/C(C)=C/C=C/C(C)=C/C(=O)O)C(C)(C)CCC1
active: [2] 2.98 µM | [3] 19.6 µM | [5] 15 µM | [10] 3.54 µM | [11] 0.319 µM | [12] 7.99 µM | [13] 24.1 µM | [14] 10.1 µM | [15] 2.98 µM | [17] 26.9 µM
inactive: [8] | [9] | [16] | [18]

CCCCCCCCC(=O)O
inactive: [1] | [19] | [4] | [6]

ClC1=C(Cl)C(Cl)(Cl)C(Cl)=C1Cl
inactive: [1] | [19] | [4] | [6]

CCCCC(CC)COC(=O)CCCCC(=O)OCC(CC)CCCC (stereo not given)
inactive: [20]

CCCCC[C@H](O)CC(=O)CCc1ccc(O)c(OC)c1
inactive: [20]

CCCCCCCC(=O)O
inactive: [19] | [4]
active: [6] 42.1 µM

c1ccc2c(c1)ccc1ccccc12
inactive: [20] | [2] | [3] | [5] | [7] | [8] | [9] | [10] | [11] | [12] | [13] | [14] | [15] | [16] | [17]

C=C(C)C(=O)OCCC(F)(F)C(F)(F)C(F)(F)C(F)(F)C(F)(F)C(F)(F)F
inactive: [2] | [3] | [5] | [7] | [8] | [9] | [10] | [11] | [12] | [13] | [14] | [15] | [16] | [17]

CCCCC(CC)COC(=O)CCCCC(=O)OCc1ccccc1 (stereo not given)
inactive: [1] | [19] | [4] | [6]

COC(=O)CCCCC(=O)OC
inactive: [1] | [4] | [6]

CCN(CC)CCNc1ccc(CNC=O)c2sc3ccc(OC)cc3c(=O)c12
active: [19] 130 µM | [4] 26.2 µM | [6] 5.72 µM

CN1CCC[C@H]1c1cccnc1
inactive: [1] | [2] | [3] | [19] | [4] | [5] | [6] | [7] | [8] | [9] | [10] | [11] | [12] | [13] | [14] | [15] | [17] | [18]
active: [16] 6.37 µM

CCCCCCCCCCCCCCCS(=O)(=O)Oc1ccccc1
inactive: [6]
active: [1] 19.5 µM | [4] 9.6 µM

OC1CCCCC1
inactive: [1] | [19] | [4] | [6]

CCCCCCCCCCCCN1CCCC1=O
inactive: [6]
active: [19] 100 µM

Cc1ccc(S(=O)(=O)O)c(C)c1
inactive: [1] | [19] | [4] | [6]
